From PubChem BioAssay (NCATS)
Results filed as inconclusive are left out. Calls of active or inactive are those of the source. Calls follow the shape of the dose curve; as a rule, active = well fitted cell-killing curve with a large enough effect; inconclusive = small, poorly fitted or top-dose-only effect, or effect the other way; inactive = flat fitted curve, though single readings scatter.

How the values were obtained:
Assay in all cases: Primary qHTS to identify gynecologic anti-cancer compounds using libraries of approved drugs and bioactive compounds (AID 1345084); also: nearly all actives have a fitted effect of over 55% in size
[1] = tested on: C33A; conditions: Gynecologic cancer cell panel viability, ATPlite luminescence, 48 h; series mostly up to 57.5 µM
Method in brief: (§1)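 Luminescence from the ATPlite ATP-monitoring reagent indicates viable cell number; lower signal means cytotoxicity. Cells received compound 16 h after seeding and were exposed for 48 h across five concentrations.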

[2] = tested on: CAOV3; conditions: Gynecologic cancer cell panel viability, ATPlite luminescence, 48 h; series mostly up to 57.5 µM
Method in brief: as §1

[3] = tested on: CASKI; conditions: Gynecologic cancer cell panel viability, ATPlite luminescence, 48 h; series mostly up to 57.5 µM
Method in brief: as §1

[4] = tested on: Es-2; conditions: Gynecologic cancer cell panel viability, ATPlite luminescence, 48 h; series mostly up to 57.5 µM
Method in brief: as §1

[5] = tested on: HeLa; conditions: Gynecologic cancer cell panel viability, ATPlite luminescence, 48 h; series mostly up to 57.5 µM
Method in brief: as §1

[6] = tested on: Hek293T; conditions: Gynecologic cancer cell panel viability, ATPlite luminescence, 48 h, control line for the selectivity index; series mostly up to 57.5 µM
Method in brief: as §1

[7] = tested on: JEG-3; conditions: Gynecologic cancer cell panel viability, ATPlite luminescence, 48 h; series mostly up to 57.5 µM
Method in brief: as §1

[8] = tested on: OV90; conditions: Gynecologic cancer cell panel viability, ATPlite luminescence, 48 h; series mostly up to 57.5 µM
Method in brief: as §1

[9] = tested on: PA-1; conditions: Gynecologic cancer cell panel viability, ATPlite luminescence, 48 h; series mostly up to 57.5 µM
Method in brief: as §1

[10] = tested on: SKOV3; conditions: Gynecologic cancer cell panel viability, ATPlite luminescence, 48 h; series mostly up to 57.5 µM
Method in brief: as §1

[11] = tested on: Tov-21-G; conditions: Gynecologic cancer cell panel viability, ATPlite luminescence, 48 h; series mostly up to 57.5 µM
Method in brief: as §1

[12] = tested on: Tov112D; conditions: Gynecologic cancer cell panel viability, ATPlite luminescence, 48 h; series mostly up to 57.5 µM
Method in brief: as §1

Measured: Potency

C[C@H](Nc1ncnc2nc[nH]c12)c1cc2ccc(F)cc2nc1-c1ccccn1
inactive: all assays above

CC1(O)CCCC2(C)C1CCC13CC(CO)C(CCC12)C3 (stereo not drawn)
inactive: all assays above

O=c1[nH]ccc2cc(OC3CCNCC3)ccc12
inactive: all assays above

CSc1ccc(C(=O)N[C@@H]2CCCC[C@@H]2NC(=O)CNC(=O)c2cc(C(F)(F)F)ccc2NC(=O)NC(C)C)cc1
inactive: all assays above

CC(C)(O)CC(CO)NC(=O)CC(O)CC(=O)Cc1ccccc1 (stereo not drawn)
inactive: all assays above

C=C(C)C1CC[C@]2(C(=O)O)CC[C@]3(C(=O)O)[C@H](CCC4[C@@]5(C)CC[C@H](O)C(C)(C)C5CC[C@]43C)C12 (stereo partly drawn)
inactive: all assays above

CC(=O)c1cc2c(cc1O)OC(C)(C)C=C2
inactive: all assays above

COc1ccc([C@@]2(O)c3c(ccc4c3OC(C)(CCC=C(C)C)C=C4)NC(=O)[C@@H]2OC)cc1 (stereo partly drawn)
inactive: all assays above

CC(C)=CCC/C(C)=C/CO[C@@H]1O[C@H](CO)[C@@H](OC(=O)/C=C/c2ccc(O)cc2)[C@H](O[C@@H]2O[C@@H](C)[C@H](O)[C@@H](O)[C@H]2O)[C@H]1O
inactive: all assays above

CC(=O)O[C@H]1C[C@@]2(C)[C@@H](CC[C@H]3[C@@]4(C)C=CC(=O)[C@@H](C)[C@@H]4[C@H](O)C(=O)[C@@]32C)/C1=C(/CCC=C(C)C)C(=O)O
inactive: all assays above

CCNC(=O)Nc1ncc(-c2cc(-c3c(C)cc(OC)cc3C)nc(-c3cnccn3)n2)s1
inactive: all assays above

N#C[C@@H]1CCCN1C(=O)CNC12CC3CC(CC(O)(C3)C1)C2
inactive: all assays above

C=C(C(=O)O)C1CC(O)C2(C)CCCC(=C)C2C1 (stereo not drawn)
inactive: all assays above

O=S(=O)(NC1CCC(c2cc(F)ccc2F)(S(=O)(=O)c2ccc(Cl)cc2)CC1)C(F)(F)F (stereo not drawn)
inactive: all assays above
